The values below come from PubChem BioAssay.

Assay [1] in a line: A549 cell viability effects, profiling panel, calcein-AM fluorescence, 48 h, basal (AID 1162). The following applies: higher = more signal.
Assay [2] can be described thus: adipocyte viability effects, profiling panel, cell-based, 3T3-L1 adipocytes, calcein-AM fluorescence, 48 h, basal (AID 1163). The conditions noted are these: 3T3-L1 adipocytes viability, higher = more signal.
Assay [3] is described as follows: HepG2 cell viability effects, profiling panel, calcein-AM fluorescence, 48 h, basal (AID 1164). The following applies: higher = more signal.
Assay [4] in a line: MM1S cell viability effects, profiling panel, calcein-AM fluorescence, 48 h, basal (AID 1165).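 Note: viability of MM1S multiple myeloma cells under basal unstimulated conditions.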 The conditions noted are these: higher = more signal.
The nature of assay [5]: basal RPMI8226 viability, no added stimulus, profiling panel, cell-based, calcein-AM fluorescence, 48 h, PK04 Diversity Set (AID 1166).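 Note: cells grown under basal conditions without added stimulus.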 The conditions noted are these: RPMI8226 myeloma viability, higher = more signal.
Assay [6] is described as follows: basal HepG2 mitochondrial membrane potential changes, profiling panel, cell-based, JC-1 fluorescence, 24 h, 100 nL compound (AID 1167). The conditions noted are these: higher = more signal.
Assay [7] can be described thus: basal 3T3-L1 adipocyte mitochondrial potential changes, profiling panel, cell-based, JC-1 fluorescence, 3T3-L1 adipocytes, 24 h, 100 nL compound (AID 1168). The following applies: JC-1 mitochondrial fluorescence, higher = more signal, called active from +8 up or from −8 down.
Assay [8] is described as follows: basal RPMI8226 mitochondrial membrane potential changes, profiling panel, cell-based, JC-1 fluorescence, 24 h, 100 nL compound (AID 1169). The following applies: RPMI8226 myeloma, JC-1 mitochondrial potential fluorescence, higher = more signal.
Assay [9] in a line: basal MM1S mitochondrial membrane potential changes, profiling panel, cell-based, JC-1 fluorescence, 24 h, 100 nL compound (AID 1170). The conditions noted are these: higher = more signal.
The nature of assay [10]: A549 lung cancer cell viability effects, profiling panel, resazurin fluorescence, 24 h, PK04 Diversity Set (AID 1171). The conditions noted are these: higher = more signal, called active from +8 up or from −8 down. On the technique in general: The colour change of resazurin is a common sign of viable cells or microbes.

Activity calls are given as the source filed them.
Note: test concentration not given here.

In the case of `COC(=O)c1c(CC[C@@H](CO)NC(=O)N2CCC[C@H]2Cn2cc(C3(O)CCCCC3)nn2)oc(C(C)=O)c1C(=O)OC`, the z-score in assay [1] is -0.615; in [2], 0.209; in [3] it was -0.513; in [4], 0.205; in assay [5], 0.577; in assay [6] it was 0.223. In addition, the z-score was -0.629 (inactive) in [7], -0.667 in assay [8], -0.38 in assay [9] and -0.168 (inactive) in assay [10].
On to `CC(c1ccccc1)C(O)C1C=CC2C(=O)N(C)C(=O)C2N1Nc1ccccc1` (stereo not given), for which the z-score is -0.227 in [1]; -0.856 in assay [2]; 0.36 in assay [3]; -2.65 in assay [4]; -0.435 in [5]; -0.624 in assay [6]. Moreover, the z-score is -0.83 (inactive) in [7], 0.446 in assay [8], -0.527 in assay [9] and -0.183 (inactive) in [10].
`CC(C)C(O)C1C=CC2C(=O)N(c3ccccc3)C(=O)C2N1Nc1ccccc1` (stereo not given): the z-score was -1.17 in assay [1]; -0.68 in assay [2]; -0.917 in assay [3]; -0.528 in assay [4]; -1.03 in assay [5]; -1.6 in assay [6]. Further, the z-score in assay [7] was -0.855 (inactive); in assay [8], 0.0949; in [9], -1.35; in assay [10] it was 0.184 (inactive).
For the compound `CCOC(=O)C1=CC[C@@H](c2ccccc2)N(S(=O)(=O)c2ccc(C)cc2)[C@H]1c1ccccc1`, the z-score in [1] is -0.84; in [2], -1.5; in assay [3], -0.634; in assay [4] it was -1.79; in [5], 0.229; in assay [6], 1.61. Further, the z-score in assay [7] is -1.29 (inactive); in assay [8] it was -1.04; in [9], -0.0355; in [10], 1.44 (inactive).
Turning to `COCCOC(=O)N1C(=O)[C@@]2(c3ccccc31)[C@H](c1ccc(O)cc1)N1[C@H](c3ccccc3)[C@H](c3ccccc3)OC(=O)[C@H]1[C@@H]2C(=O)N1CCN(c2ncccn2)CC1`, the z-score in assay [1] is -0.402; in assay [2], 1.26; in [3], -0.611; in assay [4], -0.62; in assay [5] it was -0.42; in assay [6], -0.238. Besides, the z-score in [7] is -0.685 (inactive); in [8], 0.199; in assay [9], 0.0293; in assay [10], 0.233 (inactive).
Regarding `CC1CC/C=C\[C@H]2OC34C=CCN(C(C)(C)C)C(=O)[C@H]3N(CCCCCO)C(=O)[C@@H]4C2C(=O)O1` (stereo not given in full), the z-score in [1] is 0.0683; in assay [2], 0.525; in assay [3], 0.0474; in [4], 0.719; in [5], -0.561; in assay [6] it was -0.589. Moreover, the z-score in [7] was -0.226 (inactive); in [8] it was 0.592; in assay [9] it was -0.203; in assay [10], -0.146 (inactive).
On to `COCCOC(=O)N1C(=O)[C@@]2(c3cc(C#CC4(O)CCCCCC4)ccc31)[C@H](c1ccc(O)cc1)N1[C@H](c3ccccc3)[C@H](c3ccccc3)OC(=O)[C@H]1[C@@H]2C(=O)N1CCN(c2ncccn2)CC1`, for which the z-score in assay [1] was -0.98; in assay [2] it was 0.284; in assay [3] it was 0.278; in assay [4], -1.61; in [5] it was -1.16; in [6], -0.81. In addition, the z-score in assay [7] is -0.912 (inactive); in [8], -0.406; in assay [9], -0.091; in assay [10], 0.435 (inactive).
For `COc1cc2c(cc1O)C(C1CC1)N(C)CC2` (stereo not given), the z-score in assay [1] was 0.368; in [2] it was 0.381; in assay [3] it was 0.575; in assay [4] it was 0.533; in assay [5], -0.393; in assay [6], 0.283. For the same compound, the z-score in assay [7] is 0.883 (inactive); in [8] it was 0.0965; in [9] it was 1.87; in assay [10], -0.348 (inactive).
Turning to `OCCCC1=CC(c2ccc(CN3CCCC3)cc2)N(Cc2cc3c(cc2Br)OCO3)CC1` (stereo not given), the z-score was -0.8 in assay [1]; 1.07 in assay [2]; 0.552 in [3]; -2.99 in assay [4]; 0.866 in assay [5]; 1.72 in assay [6]. The z-score in [7] is -0.261 (inactive); in [8], 0.406; in assay [9], 0.0254; in [10], 0.731 (inactive).
On to `COCCCNC(=O)[C@@H]1c2ccccc2C(=O)N(C(C)C)[C@H]1c1ccc(CO)cc1`, for which the z-score in [1] was 0.0112; in assay [2], 0.534; in [3], -0.244; in assay [4], -0.288; in assay [5], -0.0405; in [6], -0.106. For the same compound, the z-score is -0.409 (inactive) in [7], -0.0966 in [8], 0.942 in assay [9] and 0.167 (inactive) in assay [10].
Regarding `CC#CCO[Si](C#Cc1ccccc1)(C(C)C)C(C)C`, the z-score in assay [1] is -0.511; in assay [2], -0.458; in [3] it was -0.175; in assay [4] it was -0.806; in [5] it was -1.83; in assay [6], -1.51. Further, the z-score in [7] was -0.628 (inactive); in assay [8], -0.845; in [9], -1.3; in assay [10], -0.537 (inactive).
As for `O=C1O[C@@H](c2ccccc2)[C@@H](c2ccccc2)N2[C@@H](c3ccc(OCCO)cc3)[C@]3(C(=O)Nc4ccc(C#CC5=CCCCC5)cc43)[C@@H](C(=O)NC[C@H](O)c3ccccc3)[C@H]12`, the z-score in [1] was 0.152; in assay [2], 1.49; in assay [3], 0.348; in assay [4], 0.0056; in [5], -2.81; in assay [6], -1.93. In addition, the z-score in assay [7] is -0.106 (inactive); in assay [8] it was -0.875; in [9], -1.24; in [10] it was -0.956 (inactive).
With `C=CCNC(=O)[C@@H]1[C@H]2C(=O)O[C@H](c3ccccc3)[C@H](c3ccccc3)N2[C@H](c2ccc(OCCO)cc2)[C@@]12C(=O)N(C(=O)OCCOC)c1ccc(C#Cc3ccc(OC)cc3)cc12`, the z-score was -0.528 in assay [1]; 0.786 in assay [2]; -0.834 in assay [3]; -0.845 in assay [4]; -1.32 in assay [5]; -0.638 in [6]. Further, the z-score in [7] was 0.8 (inactive); in [8] it was -0.813; in [9], -0.82; in assay [10], 0.927 (inactive).
As to `COc1cc(NN2C(C(O)c3ccco3)C=CC3C(=O)N(C)C(=O)C32)cc(OC)c1OC` (stereo not given), the z-score in [1] was -1.2; in assay [2], -0.615; in assay [3] it was -0.827; in assay [4], 0.032; in assay [5], 0.134; in assay [6], -1.01. The z-score is -0.892 (inactive) in assay [7], -0.573 in [8], 0.314 in assay [9] and -1.41 (inactive) in assay [10].
